Assay results reported in the supplement of paper PMC11732987, “Enantioselective OTUD7B fragment discovery through chemoproteomics screening and high-throughput optimisation” (Communications Chemistry, 2025).

Legend:
Experiment in all cases: log2 ratio of Biotin-Ahx-Ub-VS probe labelling (fragment/DMSO); higher = less target engagement (more negative = stronger competition), active = hit call of the paper (q ≤ 0.05, log2 ratio ≤ -1)
Conditions in all cases: compound concentration: 200 uM; treatment time: 3 h
[1] = target: T1, USP42 (UniProt Q9H9J4)
T1 sequence (whole entry): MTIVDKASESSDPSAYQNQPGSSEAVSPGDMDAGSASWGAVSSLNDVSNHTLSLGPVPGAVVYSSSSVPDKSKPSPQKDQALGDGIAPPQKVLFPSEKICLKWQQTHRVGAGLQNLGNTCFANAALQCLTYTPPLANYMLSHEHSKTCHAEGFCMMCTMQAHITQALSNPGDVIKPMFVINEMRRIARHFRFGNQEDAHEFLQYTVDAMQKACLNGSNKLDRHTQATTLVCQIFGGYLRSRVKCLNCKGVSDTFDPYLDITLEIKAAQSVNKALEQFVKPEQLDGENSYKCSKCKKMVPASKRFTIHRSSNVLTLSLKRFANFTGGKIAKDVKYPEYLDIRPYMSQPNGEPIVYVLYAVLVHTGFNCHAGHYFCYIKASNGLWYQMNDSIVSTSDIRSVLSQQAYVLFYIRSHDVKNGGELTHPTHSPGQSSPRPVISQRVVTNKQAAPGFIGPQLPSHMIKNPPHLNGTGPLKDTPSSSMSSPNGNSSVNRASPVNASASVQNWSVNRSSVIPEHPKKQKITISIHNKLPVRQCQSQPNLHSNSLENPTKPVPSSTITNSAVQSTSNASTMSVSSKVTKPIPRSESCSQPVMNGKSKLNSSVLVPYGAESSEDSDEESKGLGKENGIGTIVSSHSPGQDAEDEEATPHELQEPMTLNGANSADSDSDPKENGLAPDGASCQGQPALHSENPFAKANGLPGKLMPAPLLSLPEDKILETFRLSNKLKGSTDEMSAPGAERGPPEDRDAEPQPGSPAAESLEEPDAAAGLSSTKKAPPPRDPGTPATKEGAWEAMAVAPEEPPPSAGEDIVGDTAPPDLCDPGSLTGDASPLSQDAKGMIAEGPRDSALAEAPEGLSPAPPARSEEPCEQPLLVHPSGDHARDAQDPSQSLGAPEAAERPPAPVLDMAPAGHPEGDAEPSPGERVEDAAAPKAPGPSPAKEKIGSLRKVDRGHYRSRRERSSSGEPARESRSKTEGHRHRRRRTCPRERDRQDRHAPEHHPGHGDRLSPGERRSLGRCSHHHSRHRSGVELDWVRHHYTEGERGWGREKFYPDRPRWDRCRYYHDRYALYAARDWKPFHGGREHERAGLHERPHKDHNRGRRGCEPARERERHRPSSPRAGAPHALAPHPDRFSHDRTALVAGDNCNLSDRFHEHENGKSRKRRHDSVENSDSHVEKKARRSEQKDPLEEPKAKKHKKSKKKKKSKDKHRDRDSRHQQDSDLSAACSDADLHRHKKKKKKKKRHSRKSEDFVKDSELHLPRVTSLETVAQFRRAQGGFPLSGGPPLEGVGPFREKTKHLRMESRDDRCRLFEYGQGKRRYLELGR
Procedure, shortened: (§1)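 In triplicate, 495 µg of HEK293T lysate per sample was incubated with fragment at 200 µM or vehicle for 3 h. Biotin-Ahx-Ub-VS was then added to 0.5 µM final for 1 h, and labelled DUBs were captured with NeutrAvidin, digested with LysC and trypsin, and measured by diaPASEF LC-MS/MS. Data are average log2 fragment/vehicle ratios by unpaired t-test from global-median-normalised Spectronaut label-free quantities, restricted to proteins with ≥2 unique peptides.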

[2] = target: USP46 (UniProt P62068)
Chain of USP46 (P62068 whole entry): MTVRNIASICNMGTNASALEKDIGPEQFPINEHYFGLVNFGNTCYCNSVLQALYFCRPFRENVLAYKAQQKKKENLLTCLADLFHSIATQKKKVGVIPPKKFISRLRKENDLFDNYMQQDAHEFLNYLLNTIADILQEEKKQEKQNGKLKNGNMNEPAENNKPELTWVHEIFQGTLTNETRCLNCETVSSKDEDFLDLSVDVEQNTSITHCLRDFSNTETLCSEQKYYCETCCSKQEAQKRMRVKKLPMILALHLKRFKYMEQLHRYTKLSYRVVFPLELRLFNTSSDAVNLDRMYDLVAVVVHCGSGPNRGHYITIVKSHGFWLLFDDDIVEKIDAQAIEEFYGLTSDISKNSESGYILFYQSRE
Procedure, shortened: as §1

[3] = target: T2, USP47 (UniProt Q96K76)
T2 sequence (whole entry): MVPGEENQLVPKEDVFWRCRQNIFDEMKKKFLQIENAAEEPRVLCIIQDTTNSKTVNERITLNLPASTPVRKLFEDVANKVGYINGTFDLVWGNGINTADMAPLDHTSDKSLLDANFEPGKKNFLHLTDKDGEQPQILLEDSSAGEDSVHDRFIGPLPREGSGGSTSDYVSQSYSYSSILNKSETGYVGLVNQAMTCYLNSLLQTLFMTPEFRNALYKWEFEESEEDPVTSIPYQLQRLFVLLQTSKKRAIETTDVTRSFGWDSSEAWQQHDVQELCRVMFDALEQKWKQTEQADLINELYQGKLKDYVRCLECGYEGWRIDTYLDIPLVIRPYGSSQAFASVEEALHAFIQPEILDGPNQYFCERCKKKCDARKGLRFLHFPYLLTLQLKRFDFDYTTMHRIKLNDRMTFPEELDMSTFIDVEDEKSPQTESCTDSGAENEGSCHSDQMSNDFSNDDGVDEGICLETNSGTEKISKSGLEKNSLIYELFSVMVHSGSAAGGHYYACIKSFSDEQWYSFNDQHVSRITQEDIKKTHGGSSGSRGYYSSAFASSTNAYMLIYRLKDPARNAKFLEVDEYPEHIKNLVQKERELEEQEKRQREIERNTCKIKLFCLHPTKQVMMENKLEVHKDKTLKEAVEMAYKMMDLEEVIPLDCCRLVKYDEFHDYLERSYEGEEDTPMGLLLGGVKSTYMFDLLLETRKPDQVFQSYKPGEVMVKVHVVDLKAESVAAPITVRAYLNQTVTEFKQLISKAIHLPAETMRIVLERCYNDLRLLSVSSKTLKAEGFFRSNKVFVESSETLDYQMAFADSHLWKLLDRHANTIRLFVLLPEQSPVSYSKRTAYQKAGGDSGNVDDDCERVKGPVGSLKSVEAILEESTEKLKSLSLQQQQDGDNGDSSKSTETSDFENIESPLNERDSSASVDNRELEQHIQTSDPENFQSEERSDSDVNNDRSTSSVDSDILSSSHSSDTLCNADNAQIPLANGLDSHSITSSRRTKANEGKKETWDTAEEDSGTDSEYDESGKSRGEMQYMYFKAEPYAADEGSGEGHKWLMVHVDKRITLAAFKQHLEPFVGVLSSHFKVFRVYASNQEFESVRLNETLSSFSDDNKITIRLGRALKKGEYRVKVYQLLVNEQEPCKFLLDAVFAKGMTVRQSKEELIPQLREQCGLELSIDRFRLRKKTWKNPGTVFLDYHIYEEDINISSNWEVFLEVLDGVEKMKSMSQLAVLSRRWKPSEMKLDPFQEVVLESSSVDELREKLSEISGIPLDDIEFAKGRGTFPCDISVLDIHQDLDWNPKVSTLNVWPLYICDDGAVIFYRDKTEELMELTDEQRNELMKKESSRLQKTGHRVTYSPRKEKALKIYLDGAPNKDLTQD
Procedure, shortened: as §1

[4] = target: T3, USP48 (UniProt Q86UV5)
T3 sequence (whole entry): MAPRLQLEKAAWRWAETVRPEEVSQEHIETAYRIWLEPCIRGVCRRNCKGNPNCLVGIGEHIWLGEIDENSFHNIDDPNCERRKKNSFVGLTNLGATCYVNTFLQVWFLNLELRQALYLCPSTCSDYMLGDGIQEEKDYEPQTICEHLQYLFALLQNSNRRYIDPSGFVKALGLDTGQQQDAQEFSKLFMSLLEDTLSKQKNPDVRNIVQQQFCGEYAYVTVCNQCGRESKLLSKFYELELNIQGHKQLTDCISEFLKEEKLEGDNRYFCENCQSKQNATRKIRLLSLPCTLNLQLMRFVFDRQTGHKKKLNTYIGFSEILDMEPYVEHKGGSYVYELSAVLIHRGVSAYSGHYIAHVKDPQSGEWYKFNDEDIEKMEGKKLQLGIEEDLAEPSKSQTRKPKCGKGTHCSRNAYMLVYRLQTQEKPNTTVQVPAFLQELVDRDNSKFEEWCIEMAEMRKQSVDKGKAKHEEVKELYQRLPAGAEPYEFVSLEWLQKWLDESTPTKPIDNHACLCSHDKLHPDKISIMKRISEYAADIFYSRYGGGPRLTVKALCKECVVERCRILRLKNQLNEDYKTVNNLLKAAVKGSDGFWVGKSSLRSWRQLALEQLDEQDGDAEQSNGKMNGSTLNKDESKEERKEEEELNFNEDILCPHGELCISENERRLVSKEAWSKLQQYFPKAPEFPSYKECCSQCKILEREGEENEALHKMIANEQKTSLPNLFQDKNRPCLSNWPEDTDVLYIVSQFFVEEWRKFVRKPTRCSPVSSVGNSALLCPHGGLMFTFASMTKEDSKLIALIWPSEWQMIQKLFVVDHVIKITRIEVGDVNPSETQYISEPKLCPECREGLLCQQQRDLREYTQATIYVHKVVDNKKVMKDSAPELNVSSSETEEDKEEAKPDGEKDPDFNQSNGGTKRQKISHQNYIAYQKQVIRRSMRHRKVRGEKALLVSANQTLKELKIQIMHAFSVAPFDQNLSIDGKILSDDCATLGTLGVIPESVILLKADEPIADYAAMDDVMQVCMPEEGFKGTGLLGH
Procedure, shortened: as §1

[5] = target: T4, USP5 (UniProt P45974)
T4 sequence (whole entry): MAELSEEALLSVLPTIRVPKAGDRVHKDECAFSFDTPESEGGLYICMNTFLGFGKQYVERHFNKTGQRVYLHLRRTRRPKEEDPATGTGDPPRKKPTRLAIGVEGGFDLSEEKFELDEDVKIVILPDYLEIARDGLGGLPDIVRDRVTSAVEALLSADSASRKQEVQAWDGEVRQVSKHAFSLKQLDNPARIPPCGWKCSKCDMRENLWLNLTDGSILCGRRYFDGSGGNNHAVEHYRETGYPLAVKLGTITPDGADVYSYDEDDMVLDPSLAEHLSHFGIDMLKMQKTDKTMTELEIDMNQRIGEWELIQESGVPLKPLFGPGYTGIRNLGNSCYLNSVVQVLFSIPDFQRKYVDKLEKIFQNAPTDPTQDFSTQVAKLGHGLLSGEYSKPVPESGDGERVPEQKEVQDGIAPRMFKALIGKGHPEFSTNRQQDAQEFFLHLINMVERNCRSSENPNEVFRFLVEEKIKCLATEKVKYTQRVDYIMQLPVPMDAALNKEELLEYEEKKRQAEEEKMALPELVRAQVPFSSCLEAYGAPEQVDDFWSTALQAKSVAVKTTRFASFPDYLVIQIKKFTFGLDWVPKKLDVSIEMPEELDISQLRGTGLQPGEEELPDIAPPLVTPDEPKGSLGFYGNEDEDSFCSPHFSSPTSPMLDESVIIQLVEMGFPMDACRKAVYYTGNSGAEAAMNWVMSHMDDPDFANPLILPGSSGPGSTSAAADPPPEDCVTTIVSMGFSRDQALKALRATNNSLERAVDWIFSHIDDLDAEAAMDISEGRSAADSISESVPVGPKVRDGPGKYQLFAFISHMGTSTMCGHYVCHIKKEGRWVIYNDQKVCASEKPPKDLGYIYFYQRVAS
Procedure, shortened: as §1

[6] = target: USP54 (UniProt Q70EL1)
Chain of USP54 (Q70EL1 whole entry): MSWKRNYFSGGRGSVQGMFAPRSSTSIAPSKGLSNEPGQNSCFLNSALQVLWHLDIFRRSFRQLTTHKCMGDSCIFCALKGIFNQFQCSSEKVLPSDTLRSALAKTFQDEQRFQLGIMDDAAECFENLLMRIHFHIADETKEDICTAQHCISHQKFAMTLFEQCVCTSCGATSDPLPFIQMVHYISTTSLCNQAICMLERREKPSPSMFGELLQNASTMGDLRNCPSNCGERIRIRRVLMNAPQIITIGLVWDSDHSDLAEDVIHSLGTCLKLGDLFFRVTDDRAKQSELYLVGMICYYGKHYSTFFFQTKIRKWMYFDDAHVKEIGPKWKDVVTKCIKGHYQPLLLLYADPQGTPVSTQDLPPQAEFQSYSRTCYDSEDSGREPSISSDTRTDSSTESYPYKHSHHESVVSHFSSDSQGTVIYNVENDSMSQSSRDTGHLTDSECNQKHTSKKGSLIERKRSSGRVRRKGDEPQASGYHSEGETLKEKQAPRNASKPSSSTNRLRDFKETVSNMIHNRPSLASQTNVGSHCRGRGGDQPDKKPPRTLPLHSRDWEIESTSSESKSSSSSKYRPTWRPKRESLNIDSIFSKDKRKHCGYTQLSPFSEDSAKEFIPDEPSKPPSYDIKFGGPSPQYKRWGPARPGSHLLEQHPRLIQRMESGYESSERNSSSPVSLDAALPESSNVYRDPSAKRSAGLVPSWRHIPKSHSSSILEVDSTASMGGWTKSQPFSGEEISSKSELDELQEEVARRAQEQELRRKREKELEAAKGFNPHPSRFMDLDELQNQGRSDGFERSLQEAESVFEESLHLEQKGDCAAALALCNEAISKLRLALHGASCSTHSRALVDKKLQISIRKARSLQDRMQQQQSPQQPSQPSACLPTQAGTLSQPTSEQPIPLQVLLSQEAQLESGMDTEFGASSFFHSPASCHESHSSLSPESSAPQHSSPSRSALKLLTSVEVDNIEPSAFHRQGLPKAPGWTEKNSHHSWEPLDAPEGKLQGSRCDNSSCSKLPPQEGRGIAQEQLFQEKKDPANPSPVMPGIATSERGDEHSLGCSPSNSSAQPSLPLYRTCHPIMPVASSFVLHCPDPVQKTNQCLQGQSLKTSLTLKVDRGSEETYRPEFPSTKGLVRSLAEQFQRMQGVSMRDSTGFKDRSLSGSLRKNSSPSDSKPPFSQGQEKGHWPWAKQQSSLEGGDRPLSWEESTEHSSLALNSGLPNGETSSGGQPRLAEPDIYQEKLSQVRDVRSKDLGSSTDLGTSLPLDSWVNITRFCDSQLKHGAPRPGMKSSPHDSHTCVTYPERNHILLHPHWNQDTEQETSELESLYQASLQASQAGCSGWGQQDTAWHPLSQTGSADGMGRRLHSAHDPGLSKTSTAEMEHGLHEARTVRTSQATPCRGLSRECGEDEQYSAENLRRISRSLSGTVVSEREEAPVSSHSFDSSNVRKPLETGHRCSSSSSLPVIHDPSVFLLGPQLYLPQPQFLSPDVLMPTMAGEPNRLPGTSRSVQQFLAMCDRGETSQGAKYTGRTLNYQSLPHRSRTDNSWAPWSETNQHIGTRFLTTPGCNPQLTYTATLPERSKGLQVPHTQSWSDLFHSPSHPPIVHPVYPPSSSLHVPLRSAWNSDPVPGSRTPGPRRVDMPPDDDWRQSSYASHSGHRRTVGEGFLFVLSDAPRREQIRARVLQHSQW
Procedure, shortened: as §1

[7] = target: USP7 (UniProt Q93009)
Chain of USP7 (Q93009 whole entry, looked up): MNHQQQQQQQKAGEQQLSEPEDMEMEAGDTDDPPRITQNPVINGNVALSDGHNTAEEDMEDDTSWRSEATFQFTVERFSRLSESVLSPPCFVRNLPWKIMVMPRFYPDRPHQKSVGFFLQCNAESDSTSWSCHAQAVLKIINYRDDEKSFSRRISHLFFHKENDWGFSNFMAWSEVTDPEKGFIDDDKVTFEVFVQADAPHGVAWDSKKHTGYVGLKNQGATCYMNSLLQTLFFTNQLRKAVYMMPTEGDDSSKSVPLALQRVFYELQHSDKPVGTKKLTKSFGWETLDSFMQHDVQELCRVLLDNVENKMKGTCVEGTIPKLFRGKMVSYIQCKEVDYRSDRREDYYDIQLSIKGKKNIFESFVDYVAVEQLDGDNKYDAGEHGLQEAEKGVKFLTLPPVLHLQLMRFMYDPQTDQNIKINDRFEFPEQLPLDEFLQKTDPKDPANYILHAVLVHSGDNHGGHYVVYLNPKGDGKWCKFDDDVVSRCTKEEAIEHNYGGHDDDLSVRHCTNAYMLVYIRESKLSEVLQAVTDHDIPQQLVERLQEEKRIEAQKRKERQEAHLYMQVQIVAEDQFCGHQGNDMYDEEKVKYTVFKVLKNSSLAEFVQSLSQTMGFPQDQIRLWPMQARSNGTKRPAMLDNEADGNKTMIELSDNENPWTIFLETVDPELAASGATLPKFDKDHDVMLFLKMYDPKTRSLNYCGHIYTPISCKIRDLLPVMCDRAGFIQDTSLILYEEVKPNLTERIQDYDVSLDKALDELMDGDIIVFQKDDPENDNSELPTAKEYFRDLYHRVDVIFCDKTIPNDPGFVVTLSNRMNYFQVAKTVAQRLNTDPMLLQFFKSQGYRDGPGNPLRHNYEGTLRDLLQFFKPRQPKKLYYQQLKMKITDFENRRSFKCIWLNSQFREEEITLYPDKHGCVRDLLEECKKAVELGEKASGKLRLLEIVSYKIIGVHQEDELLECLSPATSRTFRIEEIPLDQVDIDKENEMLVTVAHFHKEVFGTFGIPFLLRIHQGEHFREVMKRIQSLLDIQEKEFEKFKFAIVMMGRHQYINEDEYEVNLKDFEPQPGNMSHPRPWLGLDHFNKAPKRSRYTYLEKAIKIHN
Procedure, shortened: as §1

[8] = target: T5, USP8 (UniProt P40818)
T5 sequence (whole entry): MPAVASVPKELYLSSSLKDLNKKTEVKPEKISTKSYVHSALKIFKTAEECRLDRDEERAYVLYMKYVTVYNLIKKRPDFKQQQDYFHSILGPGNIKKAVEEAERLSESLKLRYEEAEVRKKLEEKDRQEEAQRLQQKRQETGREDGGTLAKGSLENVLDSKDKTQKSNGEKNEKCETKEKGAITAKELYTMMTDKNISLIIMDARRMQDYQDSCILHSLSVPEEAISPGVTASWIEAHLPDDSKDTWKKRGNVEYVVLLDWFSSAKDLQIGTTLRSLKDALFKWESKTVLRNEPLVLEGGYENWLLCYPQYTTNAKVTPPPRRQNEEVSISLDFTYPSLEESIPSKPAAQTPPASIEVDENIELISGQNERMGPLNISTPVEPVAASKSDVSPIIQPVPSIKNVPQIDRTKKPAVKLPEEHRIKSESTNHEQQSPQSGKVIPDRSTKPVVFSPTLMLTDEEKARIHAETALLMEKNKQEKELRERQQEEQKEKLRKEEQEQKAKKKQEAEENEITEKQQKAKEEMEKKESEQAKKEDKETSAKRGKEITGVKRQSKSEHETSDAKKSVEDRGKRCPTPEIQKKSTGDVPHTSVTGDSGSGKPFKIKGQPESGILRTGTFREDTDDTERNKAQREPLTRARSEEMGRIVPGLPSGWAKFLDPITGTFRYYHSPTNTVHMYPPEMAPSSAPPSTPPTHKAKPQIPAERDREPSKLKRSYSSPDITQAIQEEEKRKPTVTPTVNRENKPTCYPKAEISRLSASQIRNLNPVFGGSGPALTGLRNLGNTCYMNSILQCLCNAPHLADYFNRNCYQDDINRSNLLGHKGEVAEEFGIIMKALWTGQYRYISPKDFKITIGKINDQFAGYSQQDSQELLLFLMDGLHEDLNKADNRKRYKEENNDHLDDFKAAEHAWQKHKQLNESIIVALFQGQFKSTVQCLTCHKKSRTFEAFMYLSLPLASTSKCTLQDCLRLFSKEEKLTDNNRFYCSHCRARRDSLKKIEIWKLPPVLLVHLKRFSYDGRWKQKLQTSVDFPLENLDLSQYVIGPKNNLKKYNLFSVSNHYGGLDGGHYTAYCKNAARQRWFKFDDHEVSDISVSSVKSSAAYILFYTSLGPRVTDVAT
Procedure, shortened: as §1

Measured: log2 ratio of Biotin-Ahx-Ub-VS probe labelling

O=C(CCl)N1CCc2[nH]c3ccccc3c2C1
inactive: [1] 0.132 | [2] -0.655 | [3] -0.863 | [4] -0.532 | [5] -0.461 | [6] -0.00488 | [7] -0.511 | [8] -0.774
